Experimental data from PubChem BioAssay (NCATS).
Inconclusive results are not listed. Active and inactive are the calls of the source. Unless noted, the call rests on the fitted dose curve; in most records, active means well fitted curve in the direction sought with a large enough effect; inconclusive means small, poorly fitted or top-dose-only effect, or another doubt; inactive means no such curve, though single readings can be large; an effect the other way counts as inactive or inconclusive.

Columns and labels:
[1] = qHTS profiling of the MIPE4 collection as inhibitors of Plasmodium falciparum (3D7) proliferation (AID 743344; call rule not given here;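 further: scaled between DMSO vehicle wells and 0.29 µM artemisinin as full inhibition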); conditions: P. falciparum 3D7 in erythrocytes, SYBR Green DNA fluorescence, 72 h; at 28.5 µM unless noted
Procedure, shortened: (§1)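 Parasite DNA was quantified by SYBR Green I fluorescence (ex 485, em 535 nm) after overnight lysis in saponin/Triton buffer at room temperature. Cultures at 0.3% parasitemia and 2.5% hematocrit were first exposed to compound for 72 h at 37 C; signals were normalised to artemisinin (0.29 uM) and vehicle wells.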

[2] = qHTS profiling of the MIPE4 collection as inhibitors of Plasmodium falciparum (DD2) proliferation (AID 743345; call rule not given here); conditions: P. falciparum Dd2 in erythrocytes, SYBR Green DNA, 72 h; at 28.5 µM unless noted
Procedure, shortened: as §1

[3] = qHTS profiling of the MIPE4 collection as inhibitors of Plasmodium falciparum (DD2) proliferation (Rep 2) (AID 743346; call rule not given here); conditions: P. falciparum Dd2 in erythrocytes, SYBR Green DNA, 72 h; at 28.5 µM unless noted
Procedure, shortened: as §1

[4] = High-throughput drug toxicity screening in the BPDCN cell line Gen2.2 (AID 1224824; call rule not given here;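 further: cells exposed to compounds for 48 h before reading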); conditions: Gen2.2 BPDCN cells; at 45.8 µM (top of the series) unless noted
Procedure, shortened: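 Seed 500 exponentially growing Gen2.2 cells/well; add compounds by pin tool; incubate 48 h, 37 °C, 5% CO2; add CellTiter-Glo, 15 min RT; read luminescence. % activity vs DMSO (100%) and bortezomib (0%).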

[5] = High-throughput drug toxicity screening in the BPDCN cell line Cal-1 (AID 1224825; call rule not given here); conditions: Cal-1 BPDCN cell viability, qHTS; at 45.8 µM (top of the series) unless noted
Procedure, shortened: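 CellTiter-Glo luminescence after 48 h compound exposure; percent activity scaled with DMSO as 100% and bortezomib (9.2 uM final) as 0%. Cal-1 cells seeded at 500/well in RPMI, 10% FBS, no phenol red.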

[6] = qHTS assay for measurement of the activity of small molecule inhibitors on Zika virus induced Caspase-3 activity in human iPSC derived neural progenitor cells (hNPCs) (AID 1224857); further: nearly all actives have a fitted effect of over 65% in size; further: potency means the concentration at half of the fitted maximal effect
Procedure, shortened: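 Caspase-3/7 induction by a 6-hour ZIKV infection was quantified with a luminescent Caspase-Glo 3/7 reagent incubated 30 minutes at room temperature. Compounds were preincubated with hNPCs for 1 hour; inhibition was calculated against uninfected and infected control wells.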

[7] = qHTS assay for measurement of the activity of small molecule inhibitors on Zika virus induced Caspase-3 activity in human astrocytoma cells (AID 1224859);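 further: plate controls were ZIKV-infected untreated cells for no effect and uninfected cells for full effect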
Procedure, shortened: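 In SNB-19 cells plated at 250 cells/well and grown 16-20 h, compounds were applied 1 h before ZIKV (2 FFU/cell). Six hours later caspase-3/7 luminescence was recorded.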

[8] = qHTS Screen of the MIPE 4.0 Collection Against Ewings Sarcoma (RDES) (AID 1259252); further: nearly all actives have a fitted effect of over 35% in size; further: potency means the concentration at half of the fitted maximal effect
Procedure, shortened: (§2)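 Dose series incubated 48 h with cells in RPMI plus 5% FBS, glutamine and penicillin/streptomycin; cell viability then quantified via CellTiter-Glo.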

[9] = qHTS Screen of the MIPE 4.0 Collection Against Ewings Sarcoma (EW8) (AID 1259255); further: nearly all actives have a fitted effect of over 35% in size; further: potency means the concentration at half of the fitted maximal effect;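 on viability: 100% = DMSO-treated cells and 0% = medium-only wells without cells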
Procedure, shortened: as §2

[10] = qHTS Screen of the MIPE 4.0 Collection Against Ewings Sarcoma (TC32) (AID 1259256); further: nearly all actives have a fitted effect of over 45% in size; further: potency means the concentration at half of the fitted maximal effect
Procedure, shortened: as §2

[11] = qHTS assay to identify small molecule inhibitors of chordoma cells - UCH-2 (AID 1259356); further: on the % scale 0 is the no-effect control and ±100 the full control effect
[12] = qHTS profiling of the MIPE4 collection as inhibitors of Plasmodium falciparum (HB3) proliferation (AID 743347; call rule not given here;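 further: plate controls were DMSO vehicle wells for no effect and artemisinin wells for full effect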); conditions: P. falciparum HB3 in erythrocytes, SYBR Green DNA, 72 h; at 28.5 µM unless noted
Procedure, shortened: as §1

[13] = P-glycoprotein substrates identified in KB-3-1 adenocarcinoma cell line, qHTS therapeutic library screen (AID 1346986); further: nearly all actives have a fitted effect of over 60% in size;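 further: potency means the concentration at half of the fitted maximal effect; potency is for cytotoxicity meaning loss of cell viability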
Procedure, shortened: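 Viability by CellTiter-Glo after 72 h compound exposure at 37 degree C, 5% CO2. Cytotoxic call: curve class -1.1 to -2.4, maximum response >50%, AC50 < 10 uM, compared across KB-3-1 and P-gp-overexpressing KB-8-5-11.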

[14] = qHTS Screen of the MIPE 4.0 Collection Against Ewings Sarcoma (TC71) (AID 1259253);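 further: 100% = DMSO-treated cells and 0% = medium-only wells without cells; nearly all actives have a fitted effect of over 40% in size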
Procedure, shortened: as §2

[15] = Identifying Small Molecule Inhibitors of Pancreatic Cancer Stem Cells (Panc1, Spheroid) (AID 1259359);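 further: potency means the concentration at half of the fitted maximal effect; compound exposure lasted 48 h before reading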
Procedure, shortened: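 After a 4 h attachment period, compounds were pinned into wells and cultures held 48 h under standard incubator conditions. Viability was then measured as CellTiter-Glo luminescence following 10 min at room temperature.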

[16] = Identifying Small Molecule Inhibitors of Pancreatic Cancer Stem Cells (SN12C, Spheroid) (AID 1259360); conditions: Potency: SN12C spheroid viability; further: potency means the concentration at half of the fitted maximal effect
Procedure, shortened: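 Spheroids grown 14 days in stem cell media on hydrogel-coated nonadherent plates; 2D lines seeded directly. Compounds added after 4 h attachment, 48 h at 37C, 5% CO2; CellTiter-Glo luminescence normalized to DMSO (no inhibition) and no-cell wells (full inhibition).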

[17] = Identifying Small Molecule Inhibitors of Pancreatic Cancer Stem Cells (A278, Adherent) (AID 1259361);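 further: viability read after 48 h compound exposure; nearly all actives have a fitted effect of over 35% in size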
Procedure, shortened: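 Endpoint: ATP-based luminescence, 48 h drug exposure. Bortezomib at 9.2 uM final as full-kill control; DMSO vehicle as negative control; activity normalized between vehicle and cell-free wells.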

Row | Compound | parasite growth, % of DMSO control [1] | parasite growth remaining, % of DMSO control (lower = more inhibition) [2] [%] | parasite growth, % of control (lower = inhibition) [3] | cell viability, % of control (lower = more cytotoxic) [4] | viability (% of control) [5] | Potency [6] | Potency [7] | Potency [8] | Potency [9] | Potency [10] | outcome [11] | growth, % of control [12] | Potency [13] | Potency [14] | Potency [15] | Potency [16] | IC50 (viability decrease) [17]
1 | CN1CC(=O)N2C(Cc3c([nH]c4ccccc34)[C@H]2c2ccc3c(c2)OCO3)C1=O (some centres not stated) | 14% | 17.5 | 23.9% | 110% | 85.7% | 3.72 µM (active) | inactive | inactive | inactive | inactive | inactive |  |  |  |  |  | 
2 | COc1cc2nccc(Oc3ccc(NC(=O)Nc4ccc(F)cc4F)c(F)c3)c2cc1OC | 17.2% | 36.3 | 46.4% | 205% | 86.2% | inactive | inactive | 14.8 µM (active) | 16.6 µM (active) | 6.62 µM (active) |  | 9.7% | 7.31 µM (active) |  |  |  | 
3 | N#CC(=C1Nc2ccccc2S1)c1ccnc(OCc2ccc(CN3CCOCC3)cc2)n1 | 14.1% | 57.9 |  | 5.77% | 2.57% | inactive | inactive | 7.43 µM (active) | 5.26 µM (active) | 7.43 µM (active) |  |  |  |  |  |  | 
4 | CC[C@H](C)C(=O)O[C@H]1C[C@H](O)C=C2C=C[C@H](C)[C@H](CC[C@@H](O)C[C@@H](O)CC(=O)O)[C@H]21 | 96% | 105 | 162% | 113% | 113% | inactive | inactive | inactive | inactive | 20.9 µM (active) | inactive | 101% |  |  |  |  | 
5 | O=C(CO)N1CCC(c2[nH]nc(-c3ccc(Cl)cc3)c2-c2ccncn2)CC1 | 25.8% | 82.9 | 53.8% | 421% | 97.4% | inactive | inactive | inactive |  |  |  | 30.6% | inactive | inactive |  |  | 
6 | C[C@]12CC[C@@H]3c4ccc(O)cc4CC[C@H]3[C@H]1[C@@H](O)[C@@H](O)[C@H]2O | 5.15% | 9.25 | 7.28% | 218% | 44.4% | inactive | inactive | 20.9 µM (active) | inactive | inactive |  | 2.52% | inactive |  |  |  | 
7 | CC(C)(C)c1[nH]cnc1C=c1[nH]c(=O)c(=Cc2ccccc2)[nH]c1=O | 20.3% [at 57.5 µM] |  | 23.1% [at 57.5 µM] | 15.7% [at 92.2 µM] | 5.98% [at 92.2 µM] | inactive | inactive | inactive | inactive | inactive |  | 7.41% [at 57.5 µM] |  |  | 1.9 nM (active) | 14.8 µM (active) | 16.6 nM (active)
8 | CCNC(=O)[C@H]1O[C@@H](n2cnc3c(N)nc(NCCc4ccc(CCC(=O)O)cc4)nc32)[C@H](O)[C@H]1O | 93.9% | 110 | 116% | 96.2% | 129% | inactive | inactive | inactive |  |  |  | 99.8% |  | inactive |  |  | 
9 | O=[N+]([O-])c1ccc(Nc2ccccc2-c2ccccc2)c2nonc12 | 33.4% | 83.4 | 46.7% | 145% | 88.7% | inactive | inactive | inactive | inactive | inactive |  | 75.1% |  |  |  |  | 
10 | Nc1nc(Cl)nc2c1ncn2[C@@H]1O[C@H](CO)[C@@H](O)[C@H]1F | 81.5% | 97.5 | 63.9% | 159% | 13.2% | inactive | inactive | inactive | inactive | inactive |  | 96.1% |  |  |  |  | 
11 | COc1cc(C=CC(=O)O)ccc1O | 88.4% | 95 |  | 105% | 96.5% | inactive | inactive | inactive | inactive | inactive |  | 82.4% |  |  |  |  | 
12 | CN(C)N=Nc1nc[nH]c1C(N)=O | 86.1% | 94.4 |  | 123% | 121% | inactive | inactive | 18.7 µM (active) | inactive | inactive |  |  |  |  |  |  | 
13 | Cn1c(=O)c(Oc2ccc(F)cc2F)cc2cnc(NC3CCOCC3)nc21 | 25.1% | 86.4 | 48.3% | 178% | 93.3% | inactive | inactive | inactive |  | inactive |  | 35.7% | inactive |  |  |  | 
